Pf Dd2 inh: blocks in vitro growth of P. falciparum Dd2. Potency, µM (highest dose often 28.9 µM), without a hit: at the highest dose activity, negative = inhibition, most hits filed as inhibitors. hit rate 4.3% among 120,000. AID 1347417. P. falciparum Dd2 growth, SYBR Green, 72 h; active means well fitted inhibition curve with a large enough effect;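 further: plate controls were DMSO vehicle for no effect and reference drug for full effect; nearly all actives have a fitted effect of over 65% in size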
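Readout: SYBR Green fluorescence, 485 nm excitation, 535 nm emission, after ~16 h lysis at 37C. Before that, Dd2-infected red cells (2.5% hematocrit) grew 72 h with compound, 29 uM top final concentration.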
An asterisk follows results filed as active; i = inactive; [ ] = remark or other dose. Many of the other results were omitted from the sample, so hits are more common in it than they were. Potency means the concentration at half of the fitted maximal effect.

SMILES	Pf Dd2 inh
COc1ccc2nc3n(c2c1)[C@@H](CNC(=O)c1ccc(C#N)cc1)COC3	-3.9%[44.1 µM]
Cc1nn(CCC#N)c(C)c1[C@@H]1C=C[C@@H](NC(=O)NC(C)C)C1	-6.4%[44.1 µM]
O=C(/C=C/c1ccccc1)Nc1nc2n(n1)C(c1ccc(Cl)cc1)C=C(c1ccccc1)N2 (centres undefined)	11.2µM*
O=C(NCc1cccs1)c1nc(-c2cccc(C(F)(F)F)c2)c2cnccn12	1.78µM*
CCc1ccc(C2NC(=O)c3[nH]nc(-c4cccc(OC)c4)c32)cc1 (centres undefined)	-10.3%
CC(=O)N1CCN(Cc2nc3c(n2Cc2ccccc2)C(=O)N(Cc2cccc(Cl)c2)CCN3)CC1	-14.3%
O=C(c1ccco1)N1CCN(C(=O)N2CC3CC(C2)[C@H]2CCCC(=O)N2C3)CC1 (some centres undefined)	2.7%
CN(C)c1nc2c(c(=O)[nH]1)CCN(Cc1ccc(F)cc1Cl)CC2	1µM*
COc1cccc(Cn2cc(C(=O)c3ccc(Cl)cc3)c(=O)c3ccccc32)c1	14.1µM*
CCOc1cc(=O)n2c(c1C(=O)NC1CCCCCC1)CCCC2	51.4%
Clc1cccnc1-c1cc(NCc2ccccn2)nc2[nH]ccc12	8.91µM*
Cc1cccc(NC(=O)C(=O)NCC(c2ccc3c(c2)OCO3)N2CCN(c3ccccc3)CC2)c1 (centres undefined)	-26.1%
CCOc1cccc2sc(NC(=O)c3ccc(S(=O)(=O)N4CCCCC4C)cc3)nc12 (centres undefined)	-6.9%
COc1cc(-c2noc(CN3CCN(c4ccccc4)CC3)n2)cc(OC)c1OC	14.0%
Cc1ccc(Cn2cc(-c3ccncc3)cc2C(=O)O)cc1	i
COCCN1C(=O)c2ccccc2C(C(=O)NCc2ccc(OC)cc2)C12CCCC2 (centres undefined)	-12.7%
CN(Cc1cccc(C(=O)Nc2cccc(C#N)c2)c1)CC1COCCO1 (centres undefined)	-7.1%
Cc1cc(Cn2cc3c4c(cccc42)[C@H](CC(C)C)N[C@H](C(=O)NCCN(C)C)C3)no1	7.94µM*
Cc1nc(CN2CC3(CCN(C)C3)c3cc(C(=O)NCCc4ccccc4)ccc32)cs1 (centres undefined)	11.2µM*
COc1ccc(CN2C[C@@H](C(N)=O)[C@H](c3nc(C)no3)C2)c(Cl)c1OC	-3.4%
C=Cc1ccc(Cn2c(C)c(CNCc3cccc(Br)c3)c(C(=O)O)c2C)cc1	-17.0%
CC(CCc1ccccc1)NC(=O)C1CCN(c2cc(C(F)(F)F)ncn2)CC1 (centres undefined)	-22.1%
O=C(c1ccccc1)N1CCC(c2nn(-c3ccc(F)cc3)c(=O)[nH]2)CC1	9.0%
O=C(C1CCCO1)N1CCN(Cc2ccc(=O)n(CC3CC3)c2)CC1 (centres undefined)	14.3%
COc1cc(NC(=O)Cn2c(C)cc3nc4n(c(=O)c32)CCCCC4)cc(OC)c1OC	i
SMILES	Pf Dd2 inh
COc1ccc(CCNC(=O)CCCn2c(=O)c3ccccc3n(CC(=O)Nc3c(C)cc(C)cc3C)c2=O)cc1OC	-7.2%
COCc1cc(C)nc2sc(C(=O)Nc3ccc(OC(F)(F)F)cc3)c(N)c12	3.98µM*
Cc1ccccc1C(=O)N(C)Cc1ccccc1C(F)(F)F	-20.4%[44.1 µM]
COc1ccc(CN2CC[C@H](c3nnc(-c4ccncc4)o3)C2)cc1	i
COc1ccc(N2CCN(C(CNC(=O)C(=O)NCc3cccnc3)c3cccnc3)CC2)cc1 (centres undefined)	-15.5%[0.594 µM]
c1ccc(CN2CCNc3cnc(-c4ccc(N5CCOCC5)cc4)cc3C2)cc1	i
CC(C)NC(=O)N[C@H]1CCN2C(=O)c3cc(-c4ccsc4)ccc3NC(=O)[C@@H]2C1	12.6µM*
CC(C)c1nnc(C2CN(C(=O)Cc3ccccc3Cl)CC23CCOCC3)o1 (centres undefined)	-6.8%
Cc1c(C(=O)Nc2ccccc2Br)oc2ccc(S(=O)(=O)N3CCOCC3)cc12	-2.7%
COC(=O)N1CCn2cc(C(=O)NCc3ccc(Cl)nc3)nc2C1	11.3%
CCOc1ccc(CCNC(=O)C2CCN(Cc3nc(-c4ccc(OC)c(OC)c4)oc3C)CC2)cc1OCC	i
COc1cccc(C(=O)Nc2ccc(S(=O)(=O)N(Cc3ccccc3)c3ccccc3)cc2)c1	47.9%
CCc1cccc(NC(=O)c2ccc3c(c2)N(C)C2CCCN2C3=O)c1 (centres undefined)	-7.3%
CCOc1ccc(C(=O)NC2CCN(c3cnn(C)c(=O)c3)CC2)cc1	-23.1%
CC(C)(C)OC(=O)N1CCC(c2c(C(=O)NCc3ccccc3)cnn2-c2ccccc2)CC1	i
N#Cc1ccccc1CN1CCC(Cc2nncn2-c2ccccc2)CC1	-12.0%
Cn1c(C(=O)N2CCNc3cnc(Nc4cccc(C(F)(F)F)c4)nc3C2)cc2ccccc21	-5.2%
COc1cccc(NC(=O)[C@@H]2C[C@@H](c3ccc(F)cc3)N([S+](=O)([O-])c3cccnc3)C2)c1	i
O=C1NCc2ccccc2CC12CCCN2Cc1ccc2ccccc2n1 (centres undefined)	5.2%
O=C(Nc1cccnc1)[C@@H]1C[C@@H](c2ccc(F)cc2)N(Cc2ccccc2)C1	7.08µM*
O=C(c1ccc(Br)o1)N1c2ccccc2CC1c1nnc(C2CCOCC2)o1 (centres undefined)	i
O=C(CCCn1cnnn1)N[C@@H]1COCC[C@@H]1OCC1CCC1	-23.8%
COc1ccc(Cl)cc1NC(=O)CCC1CCCN(S(=O)(=O)C2CC2)C1 (centres undefined)	-27.5%
O=C1CCN(S(=O)(=O)c2ccccc2)CCCN(C2CCCCCC2)CCN1	10µM*
C=CCN1CCN(C(=O)CCC[C@@H]2[C@H]3CCCN4CCC[C@@H](CN2C(=O)c2ccccc2)[C@@H]34)CC1	10µM*
SMILES	Pf Dd2 inh
NC(=O)c1noc(CN2CC[C@@H]3[C@@H](CCC(=O)N3CCc3ccccc3)C2)n1	-7.3%
CCN(Cc1ccncc1)C(=O)CC(c1ccccc1)c1ccc2c(c1)OCO2 (centres undefined)	i
CCn1nc(CC(C)C)cc1C(=O)N1CCC2(CC1)CNC(=O)O2	-6.7%
CS(=O)(=O)N1CCC(C2CCNC2)CC1 (centres undefined)	-1.9%
Cc1noc(C)c1-c1cnc(Nc2ccc(CN3CCN(C)CC3)cc2)c2c1CCO2	5.62µM*
COc1ccc2[nH]c3c(c2c1)CCN(C)C31CCN(C(=O)C2CCCC2)CC1	i
COCC1CN(C(C)=O)CC12CCN(C(=O)CCCc1ccccc1)CC2 (centres undefined)	i
CCC1(N2CCN(C(=O)c3ccncc3)CC2)CCN(CCC(C)C)C1 (centres undefined)	-16.9%
O=C(CC1CCCC1)N1CCC2(CC1)CC(N(C(=O)c1ccccc1)C1CC1)CCO2 (centres undefined)	-9.2%
Cc1occc1C(=O)N[C@@H]1CN(S(C)(=O)=O)C[C@H]1CN(C)C	4.0%
Cc1ccccc1C(=O)N1C[C@@H](COCC2CC2)[C@H](c2ccncc2)C1	-23.2%
CCOc1ccc(Nc2nc(-c3cccc(Cl)c3)c3c(n2)-c2ccccc2OC3)cc1	10µM*
COc1ccc(C(CNC(=O)Cc2ccc(Cl)cc2)N2CCOCC2)cc1 (centres undefined)	i
O=C(c1cccc(Cl)c1)N1CCn2c(nn(-c3ccc(C(F)(F)F)cc3)c2=O)C1	-26.6%
COCCN1C(=O)[C@@H]2C[C@@H](CN2Cc2ccccn2)Oc2ccccc21	10µM*
O=C(CC[C@H]1NC(=O)c2ccccc2NC1=O)NCCc1ccccn1	-13.7%
O[C@@H]1CCN(Cc2nc(C3(O)CCN(C4CCCC4)CC3)cs2)C1	7.1%[44.1 µM]
O=C(NC1CCCCC1)C1CN(C(=O)c2cccc(Br)c2)CC12CCOCC2 (centres undefined)	-16.3%
O=C(c1ccccc1OC(F)(F)F)N1CCC2(CC1)CC(O)CCO2 (centres undefined)	20.3%

High-throughput results as filed in PubChem.
